One test has as its system RXRa homodimer (NR concentration 180 nM). As to the kind of experiment: PBM binding z-score (relative to random genomic background probes); higher = stronger binding; sequences stand for … in GC…GCGATTGACAGCGTAGAATGAAGG
Put shortly:
(§1)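 Scanned fluorescence from custom Agilent 4×180K protein-binding microarrays was regression-normalized. Binding z-scores use random background probes as reference. Ligand-free nuclear receptor dimers were incubated on the arrays for 1 h and detected with antibodies against each partner (one per run).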
Sequence ATCTCGAGGTAACAAGTTCAGTGAAAGAGAGGAC showed a PBM binding z-score of 1.15.

For AATACAGGGTCATCGTAGGCCAGAGAACGCACAG, the PBM binding z-score is 6.83.

Sequence GCAGACAAGTGAAACGCAGGTAACTCAGGGTGGC yielded a PBM binding z-score of 0.115.

Consider TCATATAGGTAATACGGGTGAAAGTCGGCATCTA, for which the PBM binding z-score was 0.921.

Sequence GCGTATAGGTAATACAAGGTGAAAGTCCGATTGT had a PBM binding z-score of 0.647.

Take CAAACTAAGTCAAAGGTCAAAGTCGAGCCAACCA: the PBM binding z-score worked out at 8.46.

Turning to GCTATTAGTTGAAAGGCCAACCGAATGATTCTCG, the PBM binding z-score was 0.44.

On to GCATAGAGGTAATACAAGGTGAAAGTCCGATTGT, for which the PBM binding z-score was 0.977.

As for ATATGTAGGTTTAGGGTCATTCAGGTTGGTTCGC, the PBM binding z-score turned out to be 4.4.

TCTCGGAGGACACGAAAGGTCAGAGTTCGACATC returned a PBM binding z-score of 5.12.

As to TAGCCTAGGTCTTTGGGCCAGTATAGTACGCATC, the PBM binding z-score is -0.392.

Turning to CCTCGGAGGACAGAAGGCCAGAGCTGTCCGCTTT, the PBM binding z-score is -0.765.

The sequence TTACCAAGGTGTAAGGTCGTTGATGCACGCCTTG showed a PBM binding z-score of 1.35.

In turn, ATCTCTAGATAACAAGTTCAGTGAAAGAGAGGAC showed a PBM binding z-score of 0.621.

Consider ATCGAAAGGTCGAGGTGAATATAGAGAAAGGGAA, for which the PBM binding z-score was 4.65.

Sequence CATACAGGGTTAGCTAGGCCAGAGTAGGGACGGC had a PBM binding z-score of 0.914.

For the sequence CCTGCTATGTCATGGTCAGCTAATCTACAGTATG, the PBM binding z-score came to 0.209.

As for AGAATGAGGTAATTAAGATCAGGGAATTGCGGTC, the PBM binding z-score worked out at 0.198.

For the next test, the system named is THRa:RXRa (NR concentration 90 nM, RXRa partner concentration 90 nM). Described as above. Put shortly: as §1
Sequence CCGAGTAGGTTATGGGGCATCCAGGCAACGGTGA returned a PBM binding z-score of 0.523.

GGAAAGAGGGCAAAGTTGATAGCATCTGTCGACG returned a PBM binding z-score of 1.08.

Take CAGCCTAGGTCAAGGCCAGTATAGGAGGAACGTT: the PBM binding z-score is 2.75.

In the case of AGTATTAGTTGAGACGAGGGCAACCGATAGGTTG, the PBM binding z-score was determined as 2.68.

The sequence TCTCGGAGGACACGAAAGATCAGAGCTCGACATC showed a PBM binding z-score of 1.2.

ATAAGTAGGTTAAGGGTCATTCAGGTTGGTTCGC: the PBM binding z-score was determined as 3.65.

Regarding CCTAGTTGGTTAGGAGGTCACACACCGGATATGA, the PBM binding z-score came out at 3.42.

On to CGTCAAAGTTCAACTAAGGTAACGGAAAGCACGC, for which the PBM binding z-score stood at 5.24.

Sequence ATCTCTAGGTAACAGTTCAGTGAATCCCGAGGAT gave a PBM binding z-score of 0.831.

Sequence TAGCCTAGGTCAGATCGGGCCACTATACGCTATA had a PBM binding z-score of 4.72.

Sequence CGTCAAAGTTAAACTAAGGTAACGTAAAGCACGC yielded a PBM binding z-score of 4.04.

For ACTTACGGGTCAACGAGGTTTTAGCACGCGTATA, the PBM binding z-score amounted to 3.46.

Consider CCTGCTAGGTCAATGGTTAGCTAAAGCAGCTCGC, for which the PBM binding z-score was 2.11.

Consider CGTCAAAGTTCATCTAAGGTAACGTAAAGCACGC, for which the PBM binding z-score came to 5.26.

TCTTGTAGATCAAAGGTTAAGTAAGCCGAAGCCT had a PBM binding z-score of 1.92.

With CCGACTGGGGCAGAAAGGGTACCATACCATCCGG, the PBM binding z-score is -0.36.

Sequence GCTGCTAGGTCAACTGATGGTCAGGTAAAGCTCG showed a PBM binding z-score of 3.27.

In the case of TCAGACAGGTGCAGGTAACTCAGGTACGCAGTCG, the PBM binding z-score was 0.824.

For the sequence TAGCCTAGGTCATGCGGGCCGGTATAGTGTCGGC, the PBM binding z-score worked out at 2.97.

TTTTGTAGATCAATAGAGGTTAAGAAAGTGCGCT: the PBM binding z-score came out at 2.28.

TAGCCTAGGTCATTGGTCCAGTATAGTACGCATC showed a PBM binding z-score of 2.84.

TCATATAGGTAAATGCAAGGTGAAAGTCCGATCT yielded a PBM binding z-score of 2.64.

Sequence ATCTCGAGGTAACAAGTTCAGTGAAAGAGAGGAC returned a PBM binding z-score of 2.31.

For AATACAGGGTCATCGTAGGCCAGAGAACGCACAG, the PBM binding z-score worked out at 4.95.

GCAGACAAGTGAAACGCAGGTAACTCAGGGTGGC showed a PBM binding z-score of 0.682.

As for TCATATAGGTAATACGGGTGAAAGTCGGCATCTA, the PBM binding z-score worked out at 0.697.

Regarding GCGTATAGGTAATACAAGGTGAAAGTCCGATTGT, the PBM binding z-score amounted to 4.35.

Regarding CAAACTAAGTCAAAGGTCAAAGTCGAGCCAACCA, the PBM binding z-score is 3.74.

For the sequence GCTATTAGTTGAAAGGCCAACCGAATGATTCTCG, the PBM binding z-score came out at 0.141.

The sequence GCATAGAGGTAATACAAGGTGAAAGTCCGATTGT registered a PBM binding z-score of 4.44.

ATATGTAGGTTTAGGGTCATTCAGGTTGGTTCGC showed a PBM binding z-score of 4.23.

Turning to TCTCGGAGGACACGAAAGGTCAGAGTTCGACATC, the PBM binding z-score was 3.77.

Regarding TAGCCTAGGTCTTTGGGCCAGTATAGTACGCATC, the PBM binding z-score was -0.218.

In the case of CCTCGGAGGACAGAAGGCCAGAGCTGTCCGCTTT, the PBM binding z-score turned out to be 0.0492.

With TTACCAAGGTGTAAGGTCGTTGATGCACGCCTTG, the PBM binding z-score was determined as 2.49.

In turn, ATCTCTAGATAACAAGTTCAGTGAAAGAGAGGAC displayed a PBM binding z-score of 0.754.

Turning to ATCGAAAGGTCGAGGTGAATATAGAGAAAGGGAA, the PBM binding z-score turned out to be 2.95.

As for CATACAGGGTTAGCTAGGCCAGAGTAGGGACGGC, the PBM binding z-score was 0.66.

CCTGCTATGTCATGGTCAGCTAATCTACAGTATG: the PBM binding z-score was -0.0552.

As for AGAATGAGGTAATTAAGATCAGGGAATTGCGGTC, the PBM binding z-score is 1.34.

In a further test the test system is THRa homodimer (NR concentration 90 nM). The test is described as above. In a few lines: as §1
The sequence CCGAGTAGGTTATGGGGCATCCAGGCAACGGTGA registered a PBM binding z-score of 0.159.

As to GGAAAGAGGGCAAAGTTGATAGCATCTGTCGACG, the PBM binding z-score amounted to 0.0442.

On to CAGCCTAGGTCAAGGCCAGTATAGGAGGAACGTT, for which the PBM binding z-score is 0.86.

The sequence AGTATTAGTTGAGACGAGGGCAACCGATAGGTTG came in with a PBM binding z-score of 0.356.

In turn, TCTCGGAGGACACGAAAGATCAGAGCTCGACATC gave a PBM binding z-score of 0.159.

In the case of ATAAGTAGGTTAAGGGTCATTCAGGTTGGTTCGC, the PBM binding z-score came to 2.27.

On to CCTAGTTGGTTAGGAGGTCACACACCGGATATGA, for which the PBM binding z-score was determined as 2.5.

With CGTCAAAGTTCAACTAAGGTAACGGAAAGCACGC, the PBM binding z-score was 1.9.

ATCTCTAGGTAACAGTTCAGTGAATCCCGAGGAT: the PBM binding z-score came out at 0.517.

In turn, TAGCCTAGGTCAGATCGGGCCACTATACGCTATA showed a PBM binding z-score of 0.493.

For CGTCAAAGTTAAACTAAGGTAACGTAAAGCACGC, the PBM binding z-score is 1.78.

For the sequence ACTTACGGGTCAACGAGGTTTTAGCACGCGTATA, the PBM binding z-score worked out at 0.678.

Sequence CCTGCTAGGTCAATGGTTAGCTAAAGCAGCTCGC showed a PBM binding z-score of 0.48.

CGTCAAAGTTCATCTAAGGTAACGTAAAGCACGC showed a PBM binding z-score of 2.52.

Consider TCTTGTAGATCAAAGGTTAAGTAAGCCGAAGCCT, for which the PBM binding z-score is -0.293.

With CCGACTGGGGCAGAAAGGGTACCATACCATCCGG, the PBM binding z-score was -0.53.

On to GCTGCTAGGTCAACTGATGGTCAGGTAAAGCTCG, for which the PBM binding z-score was 1.76.

Regarding TCAGACAGGTGCAGGTAACTCAGGTACGCAGTCG, the PBM binding z-score came out at 0.0725.

Take TAGCCTAGGTCATGCGGGCCGGTATAGTGTCGGC: the PBM binding z-score turned out to be 0.888.

For the sequence TTTTGTAGATCAATAGAGGTTAAGAAAGTGCGCT, the PBM binding z-score is -0.0563.

In turn, TAGCCTAGGTCATTGGTCCAGTATAGTACGCATC showed a PBM binding z-score of 1.47.

For TCATATAGGTAAATGCAAGGTGAAAGTCCGATCT, the PBM binding z-score was 1.5.

Consider ATCTCGAGGTAACAAGTTCAGTGAAAGAGAGGAC, for which the PBM binding z-score came out at 0.969.

Turning to AATACAGGGTCATCGTAGGCCAGAGAACGCACAG, the PBM binding z-score was determined as 1.74.

Take GCAGACAAGTGAAACGCAGGTAACTCAGGGTGGC: the PBM binding z-score is -0.967.

Sequence TCATATAGGTAATACGGGTGAAAGTCGGCATCTA came in with a PBM binding z-score of 0.103.

For GCGTATAGGTAATACAAGGTGAAAGTCCGATTGT, the PBM binding z-score is 1.03.

Sequence CAAACTAAGTCAAAGGTCAAAGTCGAGCCAACCA had a PBM binding z-score of 0.739.

Take GCTATTAGTTGAAAGGCCAACCGAATGATTCTCG: the PBM binding z-score was -0.222.

On to GCATAGAGGTAATACAAGGTGAAAGTCCGATTGT, for which the PBM binding z-score stood at 0.985.

As for ATATGTAGGTTTAGGGTCATTCAGGTTGGTTCGC, the PBM binding z-score is 4.2.

TCTCGGAGGACACGAAAGGTCAGAGTTCGACATC returned a PBM binding z-score of 1.57.

Consider TAGCCTAGGTCTTTGGGCCAGTATAGTACGCATC, for which the PBM binding z-score is -0.674.

Turning to CCTCGGAGGACAGAAGGCCAGAGCTGTCCGCTTT, the PBM binding z-score is -0.927.

With TTACCAAGGTGTAAGGTCGTTGATGCACGCCTTG, the PBM binding z-score stood at 1.59.

With ATCTCTAGATAACAAGTTCAGTGAAAGAGAGGAC, the PBM binding z-score is 0.108.

With ATCGAAAGGTCGAGGTGAATATAGAGAAAGGGAA, the PBM binding z-score was 0.862.

As to CATACAGGGTTAGCTAGGCCAGAGTAGGGACGGC, the PBM binding z-score is -0.483.

For the sequence CCTGCTATGTCATGGTCAGCTAATCTACAGTATG, the PBM binding z-score is -0.368.

On to AGAATGAGGTAATTAAGATCAGGGAATTGCGGTC, for which the PBM binding z-score worked out at 0.328.

These data come from the supplement of paper PMC6555819.
